Most compounds without a hit are left out; they make up all but 3.2% or so of the library.
rCAG binder = binders of r(CAG) RNA repeats, primary screen, biochemical, fluorescence; actives 1.3% (n = 370,000); inhibition, % at 3 µM; AID 651821, 2012; r(CAG) RNA repeat, TO-PRO-1 dye displacement fluorescence;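 active = inhibition above the plate cutoff, the mean of all test compounds on that plate plus 3 SD, cut at about 35% in these data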;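 also: higher means more dye released from RNA so lower well fluorescence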
HGIII-sPLA2 inh = human group III sPLA2 inhibitors, primary screen, biochemical, QFRET, BODIPY PC-A2 liposome substrate; Group 3 secretory phospholipase A2 (Homo sapiens), Q9NZ20; QFRET BODIPY PC-A2 liposome hydrolysis, fluorescence; inhibition, % at 12.2 µM; actives 0.56% (n = 370,000); AID 743126, 2013;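 active = inhibition above mean plus 3 SD of compounds lying within the high and low control bounds, cut at about 19% in these data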
Target sequence (Q9NZ20 whole entry, looked up): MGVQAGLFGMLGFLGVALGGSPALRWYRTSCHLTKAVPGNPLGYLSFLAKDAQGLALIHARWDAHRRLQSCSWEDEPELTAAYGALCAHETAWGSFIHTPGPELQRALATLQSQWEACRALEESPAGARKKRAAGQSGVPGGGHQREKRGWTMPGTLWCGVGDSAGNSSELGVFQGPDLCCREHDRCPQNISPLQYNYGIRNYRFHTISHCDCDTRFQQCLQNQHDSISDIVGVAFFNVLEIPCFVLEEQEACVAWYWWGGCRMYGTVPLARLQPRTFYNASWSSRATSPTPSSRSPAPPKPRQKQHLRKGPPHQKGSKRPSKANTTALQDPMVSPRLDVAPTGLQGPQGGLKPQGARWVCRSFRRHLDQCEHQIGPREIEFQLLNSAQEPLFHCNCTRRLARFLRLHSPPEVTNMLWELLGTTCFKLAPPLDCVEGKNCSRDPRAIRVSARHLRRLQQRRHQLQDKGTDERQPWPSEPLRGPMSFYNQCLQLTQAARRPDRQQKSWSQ
MsrA act = bovine MsrA enzyme activators, primary screen, biochemical, absorbance, HTS; activation, % at 10.6 µM; purified bovine MsrA, absorbance read-out; actives 0.3% (n = 360,000); AID 602163, 2012; Methionine sulfoxide reductase A (Bos taurus); in the data active = activation above about 7.5%
PG9 Ab binder = binders of HIV-1 gp120 antibody PG9, primary screen, biochemical, TR-FRET. TR-FRET gp120-PG9 antibody binding. actives 0.43% (n = 360,000). inhibition, % at 6.7 µM. AID 624416, 2012; in the data active = inhibition above about 8.5%
MsrA inhibitor = bovine MsrA enzyme inhibitors, primary screen, biochemical, absorbance, HTS | purified bovine MsrA, absorbance read-out | inhibition, % at 15.5 µM | actives 0.75% (n = 360,000) | Methionine sulfoxide reductase A (Bos taurus)
PG9 binder conf = binders of anti-gp120 antibody PG9, confirmation, biochemical, TR-FRET | shares compounds with PG9 Ab binder | actives 90% (n = 1,500) | inhibition, % at 6.7 µM | TR-FRET PG9 antibody binding; in the data active = inhibition above about 9%
PGV04 Ab binding = binders of control antibody PGV04, counter-screen for PG9 antibody binder project, biochemical, TR-FRET, distinct HIV envelope site; inhibition, % at 6.7 µM; shares compounds with PG9 Ab binder; actives 95% (n = 1,500); TR-FRET PGV04 antibody-gp120 binding; AID 651604, 2012; in the data active = inhibition above about 9.5%
PG9 binder DR = small-molecule binders of antibody PG9, dose response, biochemical, TR-FRET, HIV-1 gp120 antibody; TR-FRET PG9 antibody-gp120 binding inhibition; IC50, µM; AID 651848, 2012; shares compounds with PG9 Ab binder; 95 tested, under 10 active; in the data active = IC50 below about 10 µM
PGV04 DR counter = binders of control antibody PGV04, dose response, counter-screen for PG9 antibody binder project, biochemical, TR-FRET, distinct HIV envelope site; shares compounds with PG9 Ab binder; TR-FRET binding to control antibody PGV04; IC50, µM; actives 20% (n = 95); AID 651937, 2012; in the data active = IC50 below about 9 µM
PG126 binding DR = binders of control antibody PG126, dose response, counter-screen for PG9 antibody binder project, biochemical, TR-FRET, distinct HIV envelope site; TR-FRET binding to antibody PG126, counterscreen; IC50, µM; actives 20% (n = 95); shares compounds with PG9 Ab binder; AID 651939, 2012; in the data active = IC50 below about 9 µM
MsrA conf = bovine MsrA inhibitors, retest, confirmation, biochemical, absorbance, HTS; shares compounds with MsrA inhibitor; purified bovine MsrA, absorbance read-out; inhibition, % at 15.5 µM; actives 41% (n = 2,300); AID 651822, 2012;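 also: coupled to thioredoxin reductase with NADPH and selenocystamine and DMSO as substrate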
rCAG bind conf = small molecules binding CAG repeat RNA – biochemical, fluorescence, confirmation. shares compounds with rCAG binder. r(CAG) RNA repeat, TO-PRO-1 dye displacement fluorescence. inhibition, % at 3 µM. actives 70% (n = 4,300). AID 652065, 2013;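 active = inhibition above a per-plate cutoff, the mean inhibition of sample wells plus 3 SD, cut at about 35% in these data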;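 also: loss of TO-PRO-1 fluorescence as compound displaces dye from 1x1 AA loop RNA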
DNA CAG counter = displacement of TO-PRO-1 from CAG DNA duplex, counter-screen for rCAG RNA repeat binder project, biochemical, fluorescence, TO-PRO-1 dye, d(CAG) DNA oligo | shares compounds with rCAG binder | d(CAG) DNA oligo TO-PRO-1 dye displacement | inhibition, % at 3 µM | actives 94% (n = 4,300);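 active = inhibition above its plate's cutoff, the mean test-well inhibition plus 3 SD, cut at about 4.8% in these data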;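 also: hits displace the dye from DNA and so lower well fluorescence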
Each line names hits and unclear results; the compound was inactive in the other large screens (follow-up assays come after a bar, where shown). Rule as the data show it, unless noted: active = inhibition above about 4.5%; inactive = the rest.

COC(=O)c1cc(Br)c(=O)n(-c2cccc(F)c2)c1	PG9 Ab binder 11.4 | PG9 binder conf 19.2 | PGV04 Ab binding 23.3
COCCN(CCOC)Cc1cc(=O)oc2cc3c(cc12)CCC3	none
Cc1nonc1C(=O)N/N=C/c1ccc(O)c(O)c1	none
O=C(C1=C(O)C(=O)N(CCCn2ccnc2)C1c1cccc(Br)c1)c1ccco1 (centres undefined)	PG9 Ab binder 14, MsrA inhibitor 13 | PG9 binder conf 15 | PGV04 Ab binding 15 | MsrA conf 7.8
C=C(C)C#CCNCc1ccccc1	none (no result: MsrA act, PG9 Ab binder, MsrA inhibitor)
Cc1cc(C)nc(NS(=O)(=O)c2ccc(NC(=O)CSc3nc(-c4ccccc4)c(C#N)c(=O)[nH]3)cc2)n1	rCAG binder 45, PG9 Ab binder 36 | PG9 binder conf 44 | PGV04 Ab binding 58 | rCAG bind conf inactive | DNA CAG counter 7.4
COC(=O)c1cc2occc2n1CC(=O)Nc1cc(OC)cc(OC)c1	none
Cc1ccc(O)c(N=CC2=C(O)c3ccccc3C2=O)c1	rCAG binder 51, PG9 Ab binder 18 | PG9 binder conf 24 | PGV04 Ab binding 31 | rCAG bind conf 42 | DNA CAG counter 18
CCc1cccc(NC(=O)Cn2cc3c(n2)CCCC3)c1	none
COc1ccc(CN2CCC(CNC(=O)NC(C)C)CC2)cc1	none (no result: MsrA act, PG9 Ab binder, MsrA inhibitor)
COc1ccc(Nc2nc3cc(C)ccc3cc2C#N)cc1	PG9 Ab binder 11, MsrA inhibitor 8.7 | PG9 binder conf 10 | PGV04 Ab binding 15 | MsrA conf 6.9
CC(C)(C)c1ccc(CC(=O)N2CCC2(C)C(=O)NS(=O)(=O)c2ccccc2)cc1 (centres undefined)	none
COC(=O)[C@]12C[C@H](CC(=O)N3CCC(c4ccccc4)CC3)C(=O)N(Cc3cccc4ccccc34)C1=C[C@H](C(C)C)O[C@@H]2C1CC1	none (no result: MsrA act, PG9 Ab binder, MsrA inhibitor)
COC(=O)c1ccc(CSc2ncnc3c2oc2ccccc23)o1	PG9 Ab binder 15 | PG9 binder conf 43 | PGV04 Ab binding 80
COc1cccc(C2C(C(=O)c3cc4ccccc4o3)=C(O)C(=O)N2c2cc(C)on2)c1OC (centres undefined)	rCAG binder 51, PG9 Ab binder 19 | PG9 binder conf 27 | PGV04 Ab binding 43 | rCAG bind conf 45 | DNA CAG counter 12
S=c1nc(-c2cc(Cl)cc(Cl)c2)[nH][nH]1	none
CCCCOc1ccc(-c2c(C(=O)Nc3ccccc3)c(C)[nH]c(=S)c2C#N)cc1	rCAG binder 60, PG9 Ab binder 60 | PG9 binder conf inactive | PGV04 Ab binding inactive | rCAG bind conf 36 | DNA CAG counter 16
O=C([C@@H]1C[C@H]1c1ccccc1)N1CCC(Oc2cccnc2)CC1	none (no result: MsrA act, PG9 Ab binder, MsrA inhibitor)
COc1cccc(C2C(C(=O)c3cc4cccc(OC)c4o3)=C(O)C(=O)N2c2cc(C)on2)c1OC (centres undefined)	rCAG binder 57, PG9 Ab binder 14 | PG9 binder conf 22 | PGV04 Ab binding 36 | rCAG bind conf 65 | DNA CAG counter 25
COc1ccccc1-c1nnc(Nc2nc3c(OC)cccc3s2)o1	rCAG binder 53, PG9 Ab binder 11 | PG9 binder conf 23 | PGV04 Ab binding 26 | rCAG bind conf 58 | DNA CAG counter 20
CC(C)(C)CCN1CCC[C@H](NC(=O)COc2ccc(F)c(Cl)c2)C1	none (no result: rCAG binder, MsrA act, PG9 Ab binder, MsrA inhibitor)
CC(=O)c1ccc(NCCCN2CCC(C(O)(c3ccccc3)c3ccccc3)CC2)cc1	none (no result: MsrA act, PG9 Ab binder, MsrA inhibitor)
CCc1cccc(C)c1NC(=O)c1cc(=O)[nH]c2ccc(S(=O)(=O)N3CCOCC3)cc12	PG9 Ab binder 14, MsrA inhibitor 17 | PG9 binder conf 18 | PGV04 Ab binding 28 | MsrA conf 28
O=c1[nH]c(SCCOc2ccccc2)nc2ccccc12	PG9 Ab binder 40 | PG9 binder conf 33 | PGV04 Ab binding 52
CC(C)c1ccc(NC(=O)Nc2nc(C(N)c3ccccc3Cl)cs2)cc1 (centres undefined)	none
CCOC(=O)C1CC(=O)c2cc(OC)c(OC)cc2C1 (centres undefined)	none
N#Cc1c(-c2ccccc2)nc(SCC(=O)Nc2ccc(OC(F)(F)Cl)cc2)[nH]c1=O	rCAG binder 90, PG9 Ab binder 8.8 | PG9 binder conf 18 | PGV04 Ab binding 22 | rCAG bind conf 85 | DNA CAG counter 58
N#CC(C#N)=C1NC(N)=C(C#N)C(c2ccccc2)=C1C#N	PG9 Ab binder 22, MsrA inhibitor 7.2 | PG9 binder conf 21 | PGV04 Ab binding 26 | MsrA conf 6.7
Cc1ccc(-n2c(SCC(=O)Nc3ccccc3-c3ccccc3)nnc2-c2ccccc2)cc1	none (no result: MsrA act, PG9 Ab binder, MsrA inhibitor)
CCn1c(SCc2nc(-c3ccccc3)no2)nnc1-c1ccco1	PG9 Ab binder 15.4 | PG9 binder conf 48.7 | PGV04 Ab binding 61.4
CC[C@@H](CCCc1ccc(OC)cc1)CCC(=O)N(c1ccccc1)c1ccccc1	none (no result: MsrA act, PG9 Ab binder, MsrA inhibitor)
